Here are results for eleven compounds from PubChem BioAssay (EPA / NIEHS).

The test system of assay [1] is guinea pig Histamine Receptor (H2), gene 100729734. Briefly: NVS_GPCR_gH2: NovaScreen (NVS) G Protein-Coupled Receptor Assay for guinea pig Histamine Receptor (H2) (AID 2283342). In a few lines:
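Guinea pig striatal membrane preparation with specific radioligand; bound counts measured by filtration and scintillation 1 h post-dosing, DMSO as baseline. Chemicals passing a 25 uM duplicate screen were titrated to a 50 uM maximum.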

Another assay deals with PGR (gene 5241) (UniProt P06401). Briefly: NVS_NR_hPR: NovaScreen (NVS) Nuclear Receptor Binding Assay for human Progestron Receptor (PR) (AID 2283360). The gist of the method: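 Cell-free radioligand binding using receptor protein extracted from T47D cells, read by scintillation counting 18 hours after dosing. Loss of signal relative to DMSO baseline indicates displacement; primary screen single concentration 25 uM in duplicate, actives followed in concentration series.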

For assay [2], the target named is bovine Estrogen Receptor (ER), ESR1 (gene 407238) (UniProt P49884). Briefly: NVS_NR_bER: NovaScreen (NVS) Nuclear Receptor Binding Assay for bovine Estrogen Receptor (ER) (AID 2283345).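 Further: actives lower the bound radioligand count which means they displace the ER ligand.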 The gist of the method: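 Cell-free radioligand binding with receptor from bovine uterine membranes, read by scintillation counting 18 h after dosing. Loss of specific binding was scored against DMSO; primary screen at 25 uM in duplicate, actives then run as concentration series.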

In assay [3] the target is Estrogen receptor (Homo sapiens) (UniProt P03372). Description: NVS_NR_hER: NovaScreen (NVS) Nuclear Receptor Binding Assay for human Estrogen Receptor (ER) (AID 2283348). The gist of the method: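 Radiodetection of ligand displacement in a lysate-based, cell-free format using MCF7 extracts, read at 18 hours. Duplicate 25 uM primary testing, then concentration series for actives.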

Assay [4] shares this target. Description: OT_ER_ERaERa_1440: Odyssey Thera (OT) 24-hour HEK293T Protein-Complementation Assay for Estrogen Receptor-alpha/-alpha Homodimer (AID 2283349).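 Further: hits raise fluorescence above DMSO for agonists and antagonists alike.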 In a few lines: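 Stably transfected HEK293T; ERα LBD homodimer PCA. 24 h dosing, fluorescence intensity read, gain-of-signal vs DMSO.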
For assay [5] the target is unchanged. Description: OT_ER_ERaERa_0480: Odyssey Thera (OT) 8-hour HEK293T Protein-Complementation Assay for Estrogen Receptor-alpha/-alpha Homodimer (AID 2283351).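 Further: rise in fluorescence from reassembled reporter fragments on ERα LBD homodimer in nucleus or whole cell.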 The gist of the method: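 Cells were treated for 8 hours, then imaged on a laser scanning plate cytometer. Complementation of reporter fragments fused to the human ERα ligand-binding domain (residues 310-547) in HEK293T gave fluorescence, and gain of signal over vehicle was fitted.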

Assay [6] deals with Androgen Receptor/SRC-1 Co-activator, AR (gene 367) (UniProt P10275). Description: OT_AR_ARSRC1_0960: Odyssey Thera (OT) 16-hour HEK293T Protein-Complementation Assay for Androgen Receptor/SRC-1 Co-activator (AID 2283353).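 Further: actives raise the signal above DMSO so potency reflects increased AR and SRC-1 complex.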 In a few lines: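 Stable HEK293T line carries AR and SRC-1 each linked to a Venus fragment; chemicals are applied for 16 h, cells imaged at two wavelengths, and the 488 nm nucleus/cytoplasm ratio is taken as the signal, rising relative to DMSO.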

For assay [7] the target is unchanged. Briefly: OT_AR_ARSRC1_0480: Odyssey Thera (OT) 8-hour HEK293T Protein-Complementation Assay for Androgen Receptor/SRC-1 Co-activator (AID 2283354).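 Further: hits raise the complementation signal above DMSO so AC50 marks enhancers.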 The gist of the method:
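After 8 h dosing, stably expressing HEK293T cells with split-Venus AR/SRC-1 fusions were imaged (488, 635nm). The 488nm N/C ratio per image gave the endpoint, analysed in the positive direction against DMSO.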

The target in assay [8] is T1, Estrogen receptor (Homo sapiens) + Estrogen receptor beta (Homo sapiens) (UniProt P03372+Q92731). Briefly: OT_ER_ERaERb_1440: Odyssey Thera (OT) 24-hour HEK293T Protein-Complementation Assay for Estrogen Receptor-alpha/-beta Homodimer (AID 2283356).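 Further: heteromer of ER alpha and ER beta binding domains; hits raise reporter fluorescence and both agonists and antagonists give an increase.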 The gist of the method:
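HEK293T stably expressing a PCA of ER alpha LBD (aa 310-547) and ER beta LBD (aa 263-489). After 24 h compound exposure, mean fluorescence intensity in nucleus (agonists) or nucleus and cytoplasm (antagonists) measured by laser scanning cytometry versus vehicle.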

For assay [9], the target named is Estrogen receptor beta (Homo sapiens) (UniProt Q92731). Description: OT_ER_ERbERb_0480: Odyssey Thera (OT) 8-hour HEK293T Protein-Complementation Assay for Estrogen Receptor-beta/-beta Homodimer (AID 2283357).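 Further: active means signal gain over DMSO baseline.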 The gist of the method: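 Fluorescence gain from complemented reporter fragments on ER-beta LBD homodimer in HEK293T was quantified against DMSO controls after 8 h treatment, fixation in 4% formaldehyde and Draq5 staining.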

In assay [10] the target is chimpanzee Androgen Receptor (AR), AR (gene 747460) (UniProt O97775). Description: NVS_NR_cAR: NovaScreen (NVS) Nuclear Receptor Binding Assay for chimpanzee Androgen Receptor (AR) (AID 2283346).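 Further: radioligand displacement from AR measured by scintillation counting in a cell-free assay.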 In a few lines:
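Cell-free radioligand displacement using receptor protein extracted from Sf9/Sf21 cells; bound radioligand measured by scintillation counting 72 hours after chemical dosing. Loss of signal versus DMSO baseline indicates binding; primary screen single-concentration in duplicate at 25 uM, actives followed in concentration series.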

For assay [11], the target named is human Thyroid Receptor Alpha (TRa), THRA (gene 7067) (UniProt P10827). Briefly: NVS_NR_hTRa_Antagonist: NovaScreen (NVS) Nuclear Receptor Binding Assay for human Thyroid Receptor Alpha Antagonism (TRa) (AID 2283362). The gist of the method: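 Cell-free AlphaLISA chemiluminescent binding read 1 h after dosing, antagonist mode; signal loss versus DMSO baseline. Primary screen in duplicate at 25 uM, then concentration series for actives.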

Assay [12] deals with Bile acid receptor (Homo sapiens) (UniProt Q96RI1). Briefly: NVS_NR_hFXR_Antagonist: NovaScreen (NVS) Nuclear Receptor Binding Assay for human Farnesoid X Receptor Antagonism (FXR) (AID 2283350). In a few lines:
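Antagonist-format time-resolved FRET binding assay with extracted human receptor protein, read 1 hour after compound addition. Compounds first screened at 25 uM in duplicate, then actives tested in concentration series, with loss of signal relative to DMSO.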

For the next assay, the system named is NCBI gene 100848466. Description: NVS_NR_bPR: NovaScreen (NVS) Nuclear Receptor Binding Assay for bovine Progextron Receptor (PR) (AID 2283343).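 Further: actives lower bound radioligand signal below DMSO meaning displacement of the label.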 The gist of the method: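 Steps: bovine uterine membranes were dosed with chemical alongside radioligand, incubated 18 hours, then radiodetected by scintillation counting. Initial testing used 25 uM in duplicate; confirmed actives were rerun as concentration series.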

The target of assay [13] is Retinoic acid receptor alpha (Homo sapiens) (UniProt P10276). Description: NVS_NR_hRARa_Agonist: NovaScreen (NVS) Nuclear Receptor Binding Assay for human Retinoic Acid Alpha Receptor Agonism (RAR) (AID 2283361). The gist of the method: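 Compounds screened at 25 uM, duplicate, then in concentration series if active. Detection: TR-FRET gain of signal versus DMSO after 2 h with cell-free extracted RARα.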

The target of assay [14] is T1, Estrogen receptor (Homo sapiens) + Estrogen receptor beta (Homo sapiens). Description: OT_ER_ERaERb_0480: Odyssey Thera (OT) 8-hour HEK293T Protein-Complementation Assay for Estrogen Receptor-alpha/-beta Heterodimer (AID 2283352). The gist of the method:
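HEK293T protein-fragment complementation assay of ER-alpha/ER-beta LBD heterodimerisation, read 8 h after dosing. Mean nuclear/cytoplasmic fluorescence intensity measured by laser scanning cytometry; gain of signal fitted relative to DMSO.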

Assay [15] addresses human Constitutive Androstane Receptor (CAR), NR1I3 (gene 9970) (UniProt Q14994). Description: NVS_NR_hCAR_Antagonist: NovaScreen (NVS) Nuclear Receptor Binding Assay for human Constitutive Androstane Receptor Antagonism (CAR) (AID 2283344). The gist of the method: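 Single 25 uM duplicate primary screen, with concentration-series follow-up on actives. Cell-free binding format run in antagonist mode, TR-FRET signal taken 1 h post-dose; activity is signal loss relative to DMSO.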

The target of assay [16] is Retinoic acid receptor alpha (Homo sapiens) (UniProt P10276). Description: NVS_NR_hRAR_Antagonist: NovaScreen (NVS) Nuclear Receptor Binding Assay for human Retinoic Acid Alpha Receptor Antagonism (RAR) (AID 2283358). The gist of the method:
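Chemicals were first tested in duplicate at 25 uM, then actives in concentration series, in a cell-free TR-FRET antagonist binding format. Measurements were taken 2 hours after dosing and loss of signal was evaluated against DMSO controls.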

For assay [17], the target named is human Peroxisome Proliferator-activated Receptor alpha (PPARa), PPARA (gene 5465) (UniProt Q07869). Description: NVS_NR_hPPARa: NovaScreen (NVS) Nuclear Receptor Binding Assay for human Peroxisome Proliferator-activated Receptor alpha (PPARa) (AID 2283359).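 Further: activity means loss of TR-FRET signal versus DMSO baseline.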 The gist of the method:
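One-hour incubation, cell-free extracted protein, TR-FRET binding readout; signal loss vs DMSO scored. Screen: 25 uM duplicates, confirmatory dose series for actives.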

Values joined by “and” are separate entries in the source; they are usually repeats but may differ in a detail not shown here. Equal values may be shown once. Inconclusive results are not listed. Some compounds were tested as several samples or in several runs, with calls that do not always agree. Active and inactive are the calls of the source. How the source made its calls: active means hit-call score of the fitted dose curve at least 0.9, where 1 is the maximum; inconclusive means response in the unintended direction; inactive means score below 0.9.

Estrogen receptor beta (Homo sapiens), sequence (Q92731 whole entry, looked up, the tested form may be a part): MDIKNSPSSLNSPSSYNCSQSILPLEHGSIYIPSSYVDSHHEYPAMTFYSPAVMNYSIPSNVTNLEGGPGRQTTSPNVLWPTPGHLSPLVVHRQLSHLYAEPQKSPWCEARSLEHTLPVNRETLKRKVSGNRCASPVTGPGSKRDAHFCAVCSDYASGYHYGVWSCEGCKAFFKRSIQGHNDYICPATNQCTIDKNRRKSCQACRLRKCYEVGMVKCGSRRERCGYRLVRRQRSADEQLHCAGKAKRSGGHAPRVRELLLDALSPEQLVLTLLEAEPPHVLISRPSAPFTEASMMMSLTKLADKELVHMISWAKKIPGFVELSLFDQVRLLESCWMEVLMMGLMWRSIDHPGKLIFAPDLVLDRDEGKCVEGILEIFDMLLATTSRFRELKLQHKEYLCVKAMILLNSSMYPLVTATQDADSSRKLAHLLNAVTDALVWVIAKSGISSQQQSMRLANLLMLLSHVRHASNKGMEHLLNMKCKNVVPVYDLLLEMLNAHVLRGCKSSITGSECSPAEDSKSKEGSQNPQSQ
human Peroxisome Proliferator-activated Receptor alpha (PPARa), PPARA (gene 5465), sequence (Q07869 whole entry, looked up): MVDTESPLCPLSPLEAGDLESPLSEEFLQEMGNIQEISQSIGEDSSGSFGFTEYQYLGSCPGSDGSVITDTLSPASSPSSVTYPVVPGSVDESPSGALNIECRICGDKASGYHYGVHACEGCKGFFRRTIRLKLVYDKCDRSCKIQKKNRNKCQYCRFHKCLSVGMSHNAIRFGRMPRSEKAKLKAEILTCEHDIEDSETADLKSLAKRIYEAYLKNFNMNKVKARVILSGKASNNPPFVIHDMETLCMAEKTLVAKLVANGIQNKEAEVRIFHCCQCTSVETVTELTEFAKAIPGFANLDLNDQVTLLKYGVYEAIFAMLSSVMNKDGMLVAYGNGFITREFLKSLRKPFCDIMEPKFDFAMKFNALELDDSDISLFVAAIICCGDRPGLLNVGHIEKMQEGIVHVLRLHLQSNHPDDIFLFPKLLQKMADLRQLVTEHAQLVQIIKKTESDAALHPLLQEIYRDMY
Retinoic acid receptor alpha (Homo sapiens), sequence (P10276 whole entry, looked up): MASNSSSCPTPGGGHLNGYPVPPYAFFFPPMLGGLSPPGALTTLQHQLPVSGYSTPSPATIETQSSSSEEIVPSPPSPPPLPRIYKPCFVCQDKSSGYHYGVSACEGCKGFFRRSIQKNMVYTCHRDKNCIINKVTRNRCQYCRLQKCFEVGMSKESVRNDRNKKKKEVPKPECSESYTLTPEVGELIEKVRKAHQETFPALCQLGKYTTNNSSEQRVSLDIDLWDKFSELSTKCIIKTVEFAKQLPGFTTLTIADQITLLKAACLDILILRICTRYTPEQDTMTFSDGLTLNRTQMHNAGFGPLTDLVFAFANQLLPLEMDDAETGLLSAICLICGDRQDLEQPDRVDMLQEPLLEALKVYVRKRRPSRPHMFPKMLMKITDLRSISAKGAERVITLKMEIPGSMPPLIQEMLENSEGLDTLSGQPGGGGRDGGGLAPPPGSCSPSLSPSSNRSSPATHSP
chimpanzee Androgen Receptor (AR), AR (gene 747460), sequence (O97775 whole entry, looked up): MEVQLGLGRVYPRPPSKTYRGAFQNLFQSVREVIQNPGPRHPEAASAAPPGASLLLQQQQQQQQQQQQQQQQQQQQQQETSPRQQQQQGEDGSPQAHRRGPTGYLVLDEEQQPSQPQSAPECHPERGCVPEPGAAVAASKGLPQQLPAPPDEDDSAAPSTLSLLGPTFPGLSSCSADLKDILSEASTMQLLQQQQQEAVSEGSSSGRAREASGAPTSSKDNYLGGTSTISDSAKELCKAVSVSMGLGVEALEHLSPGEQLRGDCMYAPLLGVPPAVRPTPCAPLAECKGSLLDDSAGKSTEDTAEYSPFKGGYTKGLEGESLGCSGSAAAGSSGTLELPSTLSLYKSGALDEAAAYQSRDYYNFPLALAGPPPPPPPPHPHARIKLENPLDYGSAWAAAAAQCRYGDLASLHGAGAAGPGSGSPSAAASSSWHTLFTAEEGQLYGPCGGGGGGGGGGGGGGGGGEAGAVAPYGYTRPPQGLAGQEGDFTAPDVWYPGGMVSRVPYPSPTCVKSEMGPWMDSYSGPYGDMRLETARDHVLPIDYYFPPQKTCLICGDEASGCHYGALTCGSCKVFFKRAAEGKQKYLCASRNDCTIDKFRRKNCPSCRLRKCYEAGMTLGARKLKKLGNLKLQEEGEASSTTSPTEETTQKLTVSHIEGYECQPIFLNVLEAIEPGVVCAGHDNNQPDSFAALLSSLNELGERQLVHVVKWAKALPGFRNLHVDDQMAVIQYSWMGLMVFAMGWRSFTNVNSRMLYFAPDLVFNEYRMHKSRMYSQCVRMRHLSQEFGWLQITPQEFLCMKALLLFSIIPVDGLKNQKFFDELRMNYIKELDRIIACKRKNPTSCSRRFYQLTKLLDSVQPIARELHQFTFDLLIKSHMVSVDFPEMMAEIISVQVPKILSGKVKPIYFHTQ
Estrogen receptor (Homo sapiens), sequence (P03372 whole entry, looked up): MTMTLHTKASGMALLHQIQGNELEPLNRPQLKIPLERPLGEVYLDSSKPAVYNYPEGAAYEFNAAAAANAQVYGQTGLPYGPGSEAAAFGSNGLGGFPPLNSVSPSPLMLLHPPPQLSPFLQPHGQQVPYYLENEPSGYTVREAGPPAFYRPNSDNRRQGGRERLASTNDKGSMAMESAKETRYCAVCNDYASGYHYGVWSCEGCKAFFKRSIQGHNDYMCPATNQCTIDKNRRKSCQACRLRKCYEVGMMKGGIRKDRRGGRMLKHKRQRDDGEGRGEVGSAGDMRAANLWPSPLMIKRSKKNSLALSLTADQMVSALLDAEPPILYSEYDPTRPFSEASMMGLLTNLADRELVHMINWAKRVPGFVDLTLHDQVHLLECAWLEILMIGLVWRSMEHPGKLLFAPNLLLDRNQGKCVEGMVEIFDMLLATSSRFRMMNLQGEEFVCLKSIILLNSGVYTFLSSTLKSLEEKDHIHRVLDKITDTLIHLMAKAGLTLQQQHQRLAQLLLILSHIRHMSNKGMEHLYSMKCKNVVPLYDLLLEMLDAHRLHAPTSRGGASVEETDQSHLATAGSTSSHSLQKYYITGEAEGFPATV
T1 sequence (P03372 whole entry, looked up, the tested form may be a part): as the sequence (P03372 whole entry, looked up) above
T1 sequence (Q92731 whole entry, looked up, the tested form may be a part): as the sequence (Q92731 whole entry, looked up, the tested form may be a part) above
human Thyroid Receptor Alpha (TRa), THRA (gene 7067), sequence (P10827 whole entry, looked up): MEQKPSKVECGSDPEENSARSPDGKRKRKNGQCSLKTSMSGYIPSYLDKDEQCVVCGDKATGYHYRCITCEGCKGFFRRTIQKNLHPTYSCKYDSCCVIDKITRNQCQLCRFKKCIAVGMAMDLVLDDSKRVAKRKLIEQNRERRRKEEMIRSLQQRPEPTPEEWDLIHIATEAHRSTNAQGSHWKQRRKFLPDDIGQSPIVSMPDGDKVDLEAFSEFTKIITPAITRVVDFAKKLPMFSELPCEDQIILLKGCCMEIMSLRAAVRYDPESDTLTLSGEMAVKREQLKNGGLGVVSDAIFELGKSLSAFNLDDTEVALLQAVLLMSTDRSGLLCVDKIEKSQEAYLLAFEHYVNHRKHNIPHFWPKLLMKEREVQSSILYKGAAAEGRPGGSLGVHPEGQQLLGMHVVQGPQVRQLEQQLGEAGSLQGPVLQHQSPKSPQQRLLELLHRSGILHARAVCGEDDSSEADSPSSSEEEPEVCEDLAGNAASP
human Constitutive Androstane Receptor (CAR), NR1I3 (gene 9970), sequence (Q14994 whole entry, looked up): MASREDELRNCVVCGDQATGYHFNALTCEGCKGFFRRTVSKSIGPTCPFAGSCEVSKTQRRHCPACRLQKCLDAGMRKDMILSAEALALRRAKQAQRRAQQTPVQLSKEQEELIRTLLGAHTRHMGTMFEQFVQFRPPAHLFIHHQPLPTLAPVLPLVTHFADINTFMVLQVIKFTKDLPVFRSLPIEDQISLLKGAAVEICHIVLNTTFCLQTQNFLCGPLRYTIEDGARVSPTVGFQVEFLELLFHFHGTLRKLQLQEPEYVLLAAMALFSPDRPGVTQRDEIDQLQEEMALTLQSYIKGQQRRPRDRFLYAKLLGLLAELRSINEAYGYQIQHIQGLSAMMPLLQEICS

For `Cn1cnc2c1c(=O)[nH]c(=O)n2C`, the compound was called inactive (in assay [1]; in the assay with PGR (gene 5241)).

What is called AC50 is the midpoint of the concentration-response curve, whichever way the signal moves. With `Cc1c(C)c2c(c(C)c1O)CCC(C)(COc1ccc(CC3SC(=O)NC3=O)cc1)O2` (configuration not stated), the result in assay [2], in assay [3], in assay [4], in assay [5], in assay [7] and in assay [8] was inactive. The compound was called inactive in assay [9]. In addition, the AC50 in [6] is 27.4 µM (active).

For the compound `Cc1cc(Cc2ccc(N)c(C)c2)ccc1N`, the call in assay [2] and in assay [11] was inactive. For the same compound, the AC50 in assay [10] is 25 µM (active); in assay [9], 67.6 µM (active).

Consider `CN(C)CCCN1c2ccccc2Sc2ccc(Cl)cc21`, for which the AC50 in [1] was 1.42 µM (active). Moreover, the compound was classed as inactive in [12].

Turning to `CC(=O)[C@@]1(O)CC[C@H]2[C@@H]3CCC4=CC(=O)CC[C@]4(C)[C@H]3CC[C@@]21C`, the AC50 with NCBI gene 100848466 was 0.467 µM (active); in assay [2], 15.4 µM (active); in assay [10], 0.49 µM (active); with PGR (gene 5241), 0.645 µM (active). Moreover, the result in assay [2], in assay [10], in assay [9] and in [13] was inactive.

For `O=[Si]=O`, the compound was called inactive in assay [2], in assay [4], in [5], in assay [14], in assay [8] and in [9].

As for `CCc1nc(N)nc(N)c1-c1ccc(Cl)cc1`, the AC50 in assay [1] is 2.94 µM (active). Further, the outcome (in [4]; in assay [5]; in [14]; in assay [8]; in assay [9]; in the assay with PGR (gene 5241)) was inactive.

`CCN(CC)CCOc1ccc(C(=C(Cl)c2ccccc2)c2ccccc2)cc1`: the AC50 in assay [1] was 1.82 µM (active); with NCBI gene 100848466, 11.6 µM (active); in assay [15], 34 µM (active); in [10], 4.82 µM (active); in assay [12] it was 13.5 µM (active); in assay [9], 21.5 nM (active) and 118 nM (active) and 9.83 nM (active). Also, the AC50 in assay [16] is 16.1 µM (active) and 11 µM (active) and 12.5 µM (active); in [13], 25.9 µM (active) and 21 µM (active); in assay [11], 14.9 µM (active) and 12.2 µM (active) and 16.3 µM (active). Moreover, in [13], the call was inactive.

Regarding `CC(C)NCC(O)c1ccc(O)c(O)c1` (configuration not stated), the outcome in assay [1], in assay [9], in assay [17] and in assay [11] was inactive.

`CCCCCCCCCCCCCCOS(=O)(=O)O`: the AC50 was 25 µM (active) in the assay with NCBI gene 100848466 and 3.99 µM (active) in assay [17]. The result in assay [4], in assay [5], in [8] and in [9] was inactive.

Turning to `CCC(C)N(C)C(=O)c1cc2ccccc2c(-c2ccccc2Cl)n1` (configuration not stated), the outcome in assay [2], in assay [3], in assay [4], in assay [5], in assay [14] and in assay [7] was inactive. Further, the result in [8], in assay [9] and in [17] was inactive. For the same compound, in assay [6], the AC50 was 26 µM (active).
